# Source: PubChem BioAssay (National Center for Advancing Translational Sciences (NCATS))
# KDM5B inhibitor: inhibitors of human KDM5B histone demethylase; hit rate 2.6% among 220,000; Q9UGL1; KDM5B demethylase, FDH-coupled NADH fluorescence (FDH is formaldehyde dehydrogenase); Potency, µM (titrated, usually from 57.7 µM), hits mostly inhibitors; active = well fitted inhibition curve with a large enough effect; inconclusive = small, poorly fitted or top-dose-only effect; inactive = no such curve, though single readings can be large or run the other way; note: potency is the fitted concentration of half-maximal effect; 0% is about no effect; nearly all actives have a fitted effect of over 70% in size
#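 KDM5BΔAP (200 nM final) in 50 mM HEPES pH 7.5, 0.01% Tween-20 was preincubated 10 min at RT with compound over a concentration range. Substrate mix (H3K4me3 12.5 µM, α-KG 25 µM, Fe²⁺, ascorbate, NAD⁺, FDH) was added, and NADH fluorescence change over 30 min gave dose-response curves.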
# IP6K1 inhibitor: inhibitors of human IP6K1. Q92551. IP6K1 kinase, ADP-Glo luminescence, 2 h; active compounds read low. activity change, % (series mostly up to about 58 µM). hit rate 0.81% among 140,000. AID 1645851; in the data active = activity change below about -25%; note: % is set by controls: 0 for no effect and ±100 for the full control effect
#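 ADP-Glo luminescence measures ADP made by human IP6K1 during a 2 h RT reaction with ATP/IP6 (mix at 1.3 mM/130 uM); top library doses 57.5 and 19.1 uM final.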
# * marks the source's active call; other numbers are inactive results; i = inactive; ? = inconclusive; nt = no result given; ! = a repeat was not active. The list is not random: actives were taken first. Their share in the collection is about 2.8%.
SMILES,KDM5B inhibitor,IP6K1 inhibitor
CNCCN1C(=O)CC[C@H]2CN(c3ncc(Cl)cc3F)CC[C@H]21,25µM*,11
Cc1cc(C)n(Cc2c(C(=O)NCCc3ccccc3)noc2C)n1,i,nt
Cc1cnc(NC(=O)c2csc(NC(C)C)n2)s1,i,nt
CCCn1cc2c3c(cccc31)CN(C(=O)COc1ccccc1)CC2,32µM*,28
CN(C)C[C@@H]1CN(c2ncccn2)C[C@H]1NC(=O)Cc1cccc(F)c1,25µM*,-4
CCCN(C)C(=O)CC1COc2ccc(C(=O)NCCOC)cc2N1C (stereo not drawn),32µM*,27
O=c1cc(N2CCOCC2)oc2c(-c3cccnc3)nccc12,40µM*,-8
CC(C)c1noc(-c2cccn3c(CNC(=O)C4CC4)nnc23)n1,28µM*,7
CC(C)NC(=O)c1ccc(-c2ccc(N3CCCCCC3)nc2)cc1,i,6
Cc1ccccc1-c1cc(C(=O)O)c2cccc(C)c2n1,i,nt
COc1ccc(OC2CCN(C(C)=O)CC2)c(C(=O)NC(C)Cc2cccs2)c1 (stereo not drawn),28µM*,6
Cc1ccc(C(=O)N[C@H]2C[C@@H](c3nc(-c4ccc5c(c4)OCO5)no3)N(C)C2)cc1,i,-7
COc1ccc(OC)c(CN2CCCn3nc(C)c(-c4cnccc4C)c32)c1,32µM*,4
COc1cc(C2c3c(oc4cc(C)c(C)cc4c3=O)C(=O)N2CCCN2CCOCC2)ccc1O (stereo not drawn),?,37
O=C(CC1CCCC1)N1CC(c2nnc(-c3ccncc3)o2)C2(CCOCC2)C1 (stereo not drawn),i,25
CC(=O)Nc1ccc(-c2nnc3n2CCN(C(=O)c2ccc(F)cc2)C3)cc1,nt,1
O=C(CSc1nc(=O)n(Cc2ccncc2)c2c1CCC2)N1CCCCCC1,i,nt
COCCNc1oc(-c2ccc(COc3ccc(OC)cc3)o2)nc1C#N,i,-13
Cc1noc(-c2cccn3c(CNC(=O)c4cccc(Cl)c4)nnc23)n1,14µM*,2
COc1nccnc1NC1CCN(C(=O)c2c[nH]c3ccccc23)CC1,?,-3
Cn1nc2n(c1=O)CCN(C(=O)c1ccncn1)CC2,i,-10
C=C(C)CN(CC)C(=O)c1ccc(NC(=O)c2cccs2)cc1,i,nt
c1cncc(Nc2cc3c(cn2)CN(Cc2ccsc2)CCN3)c1,i,-17
COc1ccc(NC(=O)Nc2ccc(C)n(CC(=O)Nc3ccc(C)c(C)c3)c2=O)cc1,18µM*,-1
O=C(Nc1nnc(C2CC2)s1)c1cc(-c2ccncc2)nc2ccccc12,i,nt
SMILES,KDM5B inhibitor,IP6K1 inhibitor
COCCNC(=O)c1ccc(C(C)C)cc1,i,nt
Cc1cc(C(=O)N2CCn3nc(C(C)O)cc3C2)c2ccc(F)cc2n1 (stereo not drawn),i,3
CCC(C)NC(=O)c1cc(C2CC2)nc2ccccc12 (stereo not drawn),i,nt
CCc1noc(-c2ccn3c(CNC(=O)COc4cccc(C)c4)nnc3c2)n1,?,9
CC1=C(C(=O)NC23CC4CC(CC(C4)C2)C3)C(c2cccnc2)NC(=O)N1 (stereo not drawn),i,-6
O=c1cc(-c2cccnc2)oc2c(NCc3ccccc3)nccc12,i,-22
COCCN1C(=O)CS(=O)(=O)C12CCN(C(=O)c1ccc(C)cc1C)CC2,i,2
COc1ccc(OCC2(C)COc3ccc(C(=O)NCC4CCOCC4)cc3N2)cc1 (stereo not drawn),32µM*,-2
O=C(CCCc1ccccc1)NCc1nnc2c(-c3nc(C4CC4)no3)cccn12,28µM*,13
CN1C(=O)CC[C@]2(C(=O)NCc3cccs3)CCCC[C@@H]12,i,-6
Cc1ccccc1CCC1CCCN(C(=O)CCc2cnn(C)c2)C1 (stereo not drawn),i,-1
O=C(c1ccc(N2CCOCC2)nc1)N1CCC(Cn2cccn2)CC1,?,13
O=C(NCc1ccnc2[nH]ccc12)c1ccc(C(F)(F)F)cc1,35µM*!,-6
Cc1noc(-c2cccn3c(CNC(=O)c4ccc(F)c(Cl)c4)nnc23)n1,14µM*,20
Cc1nc(-c2c3n(c(=O)n(CC(=O)Nc4ccc(C)c(C)c4)c2=O)CCCC3)no1,i,2
CC#CCn1cc2c3c(cccc31)[C@H](CC(C)C)N[C@H](C(=O)NCCN(C)C)C2,?,-11
Cc1cc(-c2cc3c(cn2)CN(Cc2ccc(F)c(F)c2)CCN3)ccn1,i,-22
Cc1n[nH]c(C)c1S(=O)(=O)Nc1ncn(Cc2ccc(F)cc2)n1,i,nt
O=C(CC1C(=O)NCCN1Cc1ccccc1)NC1C2CC3CC(C2)CC1C3 (stereo not drawn),i,19
Cc1ccc(CC(=O)NCc2nnc3cc(-c4nc(C)no4)ccn23)cc1,?,7
